Hit rate of the full screen: of about 310,000 compounds, about 14,000 (4.5%) showed an effect of 50% or more. The effect is printed as a negative number. The list comes from a sample in which strong results are over-represented; it also holds similar structures and randomly drawn compounds.
target: human ether-à-go-go-related gene (hERG) potassium channel (human, UniProt Q12809); assay: primary screen, population patch clamp on CHO cells stably expressing hERG; higher = less effect of the substance
Sequence (Q12809 whole entry, looked up): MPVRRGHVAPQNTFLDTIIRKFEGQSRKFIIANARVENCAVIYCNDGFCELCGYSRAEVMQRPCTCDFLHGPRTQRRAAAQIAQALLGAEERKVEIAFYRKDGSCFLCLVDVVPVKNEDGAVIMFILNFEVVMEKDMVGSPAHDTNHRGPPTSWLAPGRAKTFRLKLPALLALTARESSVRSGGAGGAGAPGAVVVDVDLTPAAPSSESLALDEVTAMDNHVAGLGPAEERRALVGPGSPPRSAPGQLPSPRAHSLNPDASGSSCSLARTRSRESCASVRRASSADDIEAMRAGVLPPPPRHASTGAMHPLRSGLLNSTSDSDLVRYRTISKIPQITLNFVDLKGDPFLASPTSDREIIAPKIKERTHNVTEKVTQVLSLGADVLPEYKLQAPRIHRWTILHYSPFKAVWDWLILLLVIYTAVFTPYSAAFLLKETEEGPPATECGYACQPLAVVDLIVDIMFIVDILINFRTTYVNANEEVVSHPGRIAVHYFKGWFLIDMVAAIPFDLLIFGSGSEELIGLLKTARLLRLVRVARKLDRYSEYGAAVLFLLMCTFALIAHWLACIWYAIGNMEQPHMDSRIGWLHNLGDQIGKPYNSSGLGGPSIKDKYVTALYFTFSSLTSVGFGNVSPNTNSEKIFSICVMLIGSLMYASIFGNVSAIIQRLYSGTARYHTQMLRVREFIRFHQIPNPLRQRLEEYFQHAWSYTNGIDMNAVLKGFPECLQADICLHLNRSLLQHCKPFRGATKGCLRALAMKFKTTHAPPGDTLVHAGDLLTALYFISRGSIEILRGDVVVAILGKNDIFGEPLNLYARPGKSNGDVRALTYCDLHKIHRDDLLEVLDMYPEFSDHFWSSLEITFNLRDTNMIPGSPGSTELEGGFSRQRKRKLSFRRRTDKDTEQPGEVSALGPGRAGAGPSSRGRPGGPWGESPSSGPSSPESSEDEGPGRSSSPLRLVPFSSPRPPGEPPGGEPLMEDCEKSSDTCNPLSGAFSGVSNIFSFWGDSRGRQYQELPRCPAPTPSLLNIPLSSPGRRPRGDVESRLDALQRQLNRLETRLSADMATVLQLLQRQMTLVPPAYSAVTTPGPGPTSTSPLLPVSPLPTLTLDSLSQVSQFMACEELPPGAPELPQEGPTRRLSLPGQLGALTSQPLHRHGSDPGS
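Also: peak tail current of the secondary pulse compared with the same well before compound.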

Compound	hERG current change (%, negative = inhibition) at 10uM
O=C1CCc2cc(S(=O)(=O)N3CCN(Cc4ccc5c(c4)OCO5)CC3)ccc2N1	-70.1%
COc1cc2c(cc1NC(=O)CCC(=O)O)oc1ccccc12	18.5%
CCOc1ccc(C(C)(N)C(=O)O)cc1 (stereo not drawn)	-2.39%
Cc1nn(-c2ccc(Cl)cc2)c(N)c1C(O)(CSc1nccn1C)C(F)(F)F (stereo not drawn)	-22.9%
Cc1cc(/C=C2/C(=N)N3C(=NC2=O)SN=C3S(C)(=O)=O)c(C)n1-c1ccc(F)cc1	47.6%
CCCCCn1c(=O)c(C(=O)Nc2ccccc2N)c(O)c2ccccc21	21.4%
O=C(NC1CCCCC1)c1cc(C2CC2)nn1-c1ccccc1	-51.2%
CCc1ccc(OCC(=O)NC(=S)Nc2ccc(C)cc2C)c(Br)c1	7.39%
O=C1Nc2ccccc2S/C1=C/Nc1cccc(Cl)c1	-3.01%
Cc1cccc(NC(=O)CN2CCN(C(=O)C3CCC3)CC2)c1C	-31.4%
CN1CCC(=NNC(=O)c2ccc(N(Cc3ccc(Cl)cc3)S(C)(=O)=O)cc2)CC1	-38%
CSc1ccc(CNC2CN3CCC2CC3)cc1.Cl (stereo not drawn)	-10.7%
COc1cc2c(cc1OC)C(=S)NC1(CCCC1)C2	9.36%
COc1ccc(NC(=O)CN2CCOCC2)cc1.O=C(O)C(=O)O	13%
COCCN(C(=O)COC(=O)c1ccccc1Oc1ccccc1)c1c(N)n(Cc2ccccc2)c(=O)[nH]c1=O	-21.6%
O=C(Nc1cccc(-n2cnnn2)c1)c1cc(Cl)nc(Cl)c1	-4.24%
COCC(=O)N/N=C\c1cccc(OC)c1OC/C=C/c1ccccc1	-15.6%
COC(=O)c1[nH]c2cc(C)ccc2c1NC(=O)CN1CCN(C(=O)c2ccco2)CC1	-54.3%
CC1CC(C)CN(CCOc2ccc(Cl)cc2Cl)C1.O=C(O)C(=O)O (stereo not drawn)	-67.3%
Cc1nn(-c2ccccc2)c(N2CCCC2)c1/C=C1\N=C(c2ccccc2)OC1=O	11.7%
COCCn1c(SCC(=O)Nc2c(C)n(C)n(-c3ccccc3)c2=O)nc2ccccc2c1=O	-19.6%
C/C(=N\NC(=O)C1CC1)c1cccs1	9.16%
CCOC(=O)c1c(CN(C)C)n(-c2ccccc2)c2cc(Br)c(OC)cc12	-58.6%
O=C(O)c1ccccc1C(=O)c1ccc2c(c1)N(Cc1cccc(F)c1)C(=O)CO2	-18.1%

Compound	hERG current change (%, negative = inhibition) at 10uM
COCCOC1CCN(C(=O)C2CCC(=O)N(Cc3cccc(F)c3)C2)CC1 (stereo not drawn)	20.1%
COc1cc2c(cc1OC)CN(CCC(=O)c1ccc(Br)cc1)CC2	-66.9%
COc1ccc(O)c(CN2CCN(CCCc3ccccc3)C(CCO)C2)c1 (stereo not drawn)	-68.2%
COc1ccc(C(=O)N/C(=C\c2cccc3ccccc23)C(=O)N2CCN(C)CC2)cc1OC	-50.6%
CC(C)OC(=O)CSc1nnc2c(n1)[nH]c1ccc(F)cc12	8.22%
COc1ccc(COC(=O)C2CCN(S(=O)(=O)c3ccc(Cl)cc3)CC2)cc1	30%
O=C1/C(=N\S(=O)(=O)c2cccs2)C([n+]2ccccc2)=C([O-])c2ccccc21	33.6%
CC1CCC2C(=O)N(c3ccc(NC4CCCCC4)c([N+](=O)[O-])c3)C(=O)C2C1 (stereo not drawn)	1.71%
Cc1cc(N2C(=O)c3ccc(C(=O)Nc4ccccc4O)cc3C2=O)no1	14.1%
Cc1ccc(CN2CC(C(=O)N3CCN(S(=O)(=O)c4c(F)cccc4F)CC3)CC2=O)cc1 (stereo not drawn)	-2.83%
CC1=C(C(=O)N2CCOCC2)C(c2c(C)cc(C)cc2C)NC(=S)N1 (stereo not drawn)	10.5%
Cc1noc(/C=C/c2ccco2)c1S(=O)(=O)N1CCC(C(=O)N(C)Cc2ccccc2)CC1	-4.68%
N#Cc1ccc(C(=O)Nc2ccc(S(=O)(=O)NC3=NCCCCC3)cc2)cc1	-1.54%
Cc1cc(C)n2nc(CC(=O)NC3CCCCCCC3)nc2n1	-70.9%
COc1ccc(C(CCNCc2ccccc2F)c2ccc(F)cc2)cc1 (stereo not drawn)	-75.5%
c1ccc(CN2CCC(Nc3nc(-c4ccccc4)nc4ccccc34)CC2)cc1	-20.5%
Cc1cc(CSc2nc(C)cc(=O)[nH]2)c2ncccc2c1	-3.07%
Cc1cc(C)c(S(=O)(=O)N(CC(=O)NCc2cccnc2)C2CCCCC2)c(C)c1	-37.4%
Cc1ccc(-c2csc(N(CCCN3CCOCC3)C(=O)c3ccco3)n2)cc1.Cl	-19.1%
CCOC(=O)CC(=O)Nc1ccsc1C(N)=O	15.9%
CCc1nnc(NC(=O)CSc2nnc(CNc3ccc(OC)cc3)n2CC)s1	13.1%
O=C(CC1Oc2ccccc2NC1=O)NCCc1ccccc1 (stereo not drawn)	-4.18%
O=C(O)c1cc(NS(=O)(=O)c2ccc(NCc3ccccc3)c([N+](=O)[O-])c2)cc(C(=O)O)c1	20.9%
CN(Cc1cn(C)nc1-c1ccc(Oc2ccccc2)cc1)Cc1cnc2ccccn12	-54%

Compound	hERG current change (%, negative = inhibition) at 10uM
COc1ccc(-n2cc(-c3ccccc3)[n+]3c2CCCCC3)cc1.[Br-]	-19.3%
Cc1ccc(N(Cc2ccc(C(=O)NCCSc3ccccn3)cc2)S(C)(=O)=O)cc1C	-4.82%
O=C(NCc1ccc(F)cc1)C1CCCN(S(=O)(=O)c2cccc3nonc23)C1 (stereo not drawn)	19.6%
CCCCCCCNC(=O)C1(CC2CC(c3ccc(Cl)cc3)=NO2)CCNCC1 (stereo not drawn)	-63.1%
COCCCNC(=S)N1CCN(c2ccccc2)CC1	12.9%
COC(=O)c1ccc(N=C2SCC(=O)N2C)cc1	14.3%
CC1CCCCN1CC(=O)Nc1ccc(Oc2ccccc2)cc1.Cl (stereo not drawn)	-50.7%
Cc1ccc(S(=O)(=O)NC(=O)c2cc(C)n(CCCn3ccnc3)c2C)cc1	-2.28%
Cc1cc(N2CCN(C3CCCCC3)CC2)n2nc(C)nc2n1	-57.7%
COc1ccc(N2CCN(C(=O)Nc3ccccc3Cl)CC2)cc1	4.49%
N#Cc1nc(-c2ccco2)oc1NCCc1ccccc1	-5.59%
COc1cccc(CN2C(=O)CCC2(C)C(=O)NC2CCCCC2)c1 (stereo not drawn)	12.9%
CN(C)N=Nc1ccc(S(=O)(=O)N2CCSC2C(=O)O)cc1 (stereo not drawn)	2.21%
Fc1ccc(C2CC(c3ccccc3)Nc3ncnn32)cc1 (stereo not drawn)	-45.9%
CC(=O)Nc1ccc2c(c1)nc(CCN1CCOCC1)n2C	10.4%
Cc1nc(C(F)(F)F)nc(Nc2ccc(Br)cc2)c1C#N	12.2%
NC(=O)C1(N2CCCCC2)CCN(C2CC(=O)N(Cc3ccc(N4CCCC4=O)cc3)C2=O)CC1 (stereo not drawn)	5.32%
O=C(NCCN1CCOCC1)c1ccc2c(c1)N(Cc1ccc(Cl)cc1)CCS2	-29.8%
CCOC(=O)C1(CCCc2ccccc2)CCN(Cc2nccn2CC)CC1	-74%
Cc1ccccc1N1CCN(C(=O)c2ccccc2NC(=O)c2ccccc2C(=O)O)CC1	6.78%
CC(C)CCn1c(SCC(N)=O)nc2c1c(=O)n(C)c(=O)n2C	6.57%
Cc1cc(/C=C2\Cc3ccccc3C2=O)c(C)n1-c1ccccc1	1.62%
COc1cc(/C=N/NC(=O)c2ccncc2)ccc1OC(=O)c1ccccc1Cl	-50.8%
O=C(O)COc1nsnc1N1CCOCC1	10.4%

Compound	hERG current change (%, negative = inhibition) at 10uM
Cn1c(=O)cc(SCC(=O)NCCC2=CCCCC2)c2cc(Cl)ccc21	5.01%
Cn1c(C(=O)N2CCC(C(=O)N3CCN(Cc4ccc5c(c4)OCO5)CC3)CC2)cc2sccc21	-60.6%
COc1ccccc1N1CCN(C2CCCN(Cc3c(F)cccc3F)C2)CC1 (stereo not drawn)	-16.3%
COc1ccc(/C=C(/NC(=O)c2ccccc2)C(=O)NC(Cc2c[nH]c3ccccc23)C(=O)O)cc1 (stereo not drawn)	14.5%
COc1ccc(OC)c(S(=O)(=O)N2CCC(C(=O)NCc3ccccc3)CC2)c1	-9.9%
CC(=O)c1cccc(NC(=S)NC(=O)c2cccc(Cl)c2)c1	-3.58%
O=C(COc1ccccc1Br)N1CCN(C(=O)c2ccco2)CC1	-31.3%
CC(=O)c1c(O)cc(=O)oc1-c1ccc(C)cc1	16.7%
O=C(Nc1ccc(Br)cc1)C1CCCC1	9.31%
C=CCn1c(SCC(=O)Nc2ccc3c(c2)OCO3)nnc1-c1ccccc1	-34.7%
OC1CCN(Cc2cn(Cc3ccccc3)nc2-c2cc3ccccc3o2)CC1	-50.7%
Cc1cccc(Nc2nc3c(c(=O)n(C)c(=O)n3C)n2CC(O)CO)c1 (stereo not drawn)	-0.943%
CCN(CC)CCCN(Cc1cc2cc(OC)c(OC)cc2[nH]c1=O)C(=O)Nc1ccccc1	-13.8%
O=C(/C(C=Nc1cccc(C(F)(F)F)c1)=C(/O)c1ccco1)C(F)(F)F	-29.8%
Cc1ccc(C(=O)N/C(=C\c2cccc([N+](=O)[O-])c2)C(=O)OCN2C(=O)c3ccccc3C2=O)cc1	-11%
CCOC(=O)c1sc(NC(=S)NC(=O)C23CC4CC(CC(C4)C2)C3)cc1C	20.2%
COc1ccc(/C=N/NC(=O)C(=O)Nc2ccccn2)cc1OC	-27.2%
CCN(CC)CCCOC(=O)C(OC)(c1ccccc1)c1ccccc1.Cl	-27.9%
O=C(COc1ccccc1)N1CCN(C(=O)COc2ccccc2)CC1	-32.2%
COc1ccc(OC)c(NC(=S)NCc2cccs2)c1	-18.3%
COc1cccc2sc(N(CCCN(C)C)C(=O)c3ccc(S(=O)(=O)N4CCCc5ccccc54)cc3)nc12.Cl	-68.3%
